From PubChem BioAssay AID1159580 (chemical genetic matrix, 2015)
“And” between values parts separate entries of the source, which are not always exact repeats. Equal entries are not always repeated. Screen size: about 5,500 compounds; about 2,000 (36%) were called active. Not shown: some 18% with an inconclusive outcome. Cut-off read from the data, not from the text of the source: active = normalized growth mostly below about 0.91 (no sharp cut-off); inconclusive = no clear call, values can overlap the other calls; inactive = mostly above about 0.92. This is one part of the list.

Test: chemical genetic growth profiling, strain panel (AID 1159580);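 note: tested at 20 µM; growth read once vehicle control cultures reached saturation at 30 °C; 1 = growth at the plate median or of vehicle wells; lower values mean less growth of the strain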
Settings: S. cerevisiae deletion strains, growth OD

Measured: normalized growth

CCN(CC)CCNC(=O)c1cc(Cl)c(N)cc1OC
inactive: locus YAL013W, strain DEP1, active compounds read low 1.01 | locus YAL021C, strain ccr4, active compounds read low 0.992 | locus YAL026C, strain drs2, active compounds read low 0.998 | locus YAL030W, strain snc1, active compounds read low 0.974 | locus YAL040C, strain CLN3, active compounds read low 0.981 | locus YBL061C, strain skt5, active compounds read low 0.976 | locus YBR009C, strain hhf1, active compounds read low 0.987 | locus YBR021W, strain FUR4, active compounds read low 1.02 | locus YBR023C, strain chs3, active compounds read low 0.984 | locus YBR171W, strain sec66, active compounds read low 0.979 | locus YBR229C, strain ROT2, active compounds read low 1.01 | locus YBR231C, strain swc5, active compounds read low 0.996 | locus YBR279W, strain paf1, active compounds read low 0.992 | locus YCL011C, strain gbp2, active compounds read low 0.94 | locus YCL016C, strain dcc1, active compounds read low 0.948 | locus YCL029C, strain bik1, active compounds read low 0.993 | locus YCL061C, strain MRC1 (second series), active compounds read low 1.01 | locus YCL061C, strain MRC1, active compounds read low 0.988 | locus YCL069W, strain vba3, active compounds read low 0.985 | locus YCR088W, strain abp1, active compounds read low 0.991 | locus YDL005C, strain med2, active compounds read low 0.986 | locus YDL035C, strain GPR1, active compounds read low 1.01 | locus YDL040C, strain nat1, active compounds read low 0.988 | locus YDL074C, strain BRE1, active compounds read low 1.02 | locus YDL101C, strain DUN1, active compounds read low 1 | locus YDL134C, strain PPH21, active compounds read low 1.01 | locus YDL185W, strain tfp1, active compounds read low 0.996 | locus YDL192W, strain arf1, active compounds read low 1.01 | locus YDR001C, strain nth1, active compounds read low 0.968 | locus YDR069C, strain doa4, active compounds read low 0.962 | locus YDR101C, strain arx1, active compounds read low 0.985 | locus YDR137W, strain rgp1, active compounds read low 0.967 | locus YDR150W, strain NUM1, active compounds read low 1.02 and 1.01 | locus YDR159W, strain sac3, active compounds read low 1.01 | locus YDR162C, strain NBP2, active compounds read low 1.01 | locus YDR195W, strain ref2 0.974 | locus YDR297W, strain sur2, active compounds read low 0.984 | locus YDR318W, strain mcm21, active compounds read low 0.996 | locus YDR334W, strain swr1, active compounds read low 0.93 | locus YDR335W, strain msn5, active compounds read low 0.976 | locus YDR363W, strain ESC2, active compounds read low 1.02 | locus YDR388W, active compounds read low 0.995 | locus YDR392W, strain spt3, active compounds read low 0.975 | locus YDR502C, strain sam2, active compounds read low 0.988 | locus YEL003W, strain gim4, active compounds read low 0.994 | locus YEL037C, strain rad23, active compounds read low 0.976 | locus YEL061C, strain CIN8 (second series), active compounds read low 0.978 | locus YEL061C, strain CIN8, active compounds read low 1.01 | locus YER002W, strain NOP16, active compounds read low 0.994 | locus YER015W, strain faa2, active compounds read low 0.979 | locus YER016W, strain bim1, active compounds read low 0.994 | locus YER110C, active compounds read low 0.994 | locus YER111C, strain swi4, active compounds read low 0.988 | locus YER155C, strain BEM2 (second series), active compounds read low 1.03 | locus YER155C, strain BEM2, active compounds read low 0.999 | locus YER167W, strain BCK2, active compounds read low 1.01 | locus YFR010W, strain ubp6, active compounds read low 0.969 | locus YGL078C, strain dbp3, active compounds read low 0.997 | locus YGL086W, strain mad1, active compounds read low 0.993 | locus YGL167C, strain pmr1, active compounds read low 0.972 | locus YGL173C, strain kem1, active compounds read low 0.98 | locus YGL227W, strain vid30, active compounds read low 0.977 | locus YGL240W, strain doc1, active compounds read low 1.01 | locus YGL248W, strain PDE1, active compounds read low 1.01 | locus YGL253W, strain hxk2, active compounds read low 0.981 | locus YGR078C, strain PAC10, active compounds read low 1.02 | locus YGR135W, strain pre9, active compounds read low 0.998 | locus YGR229C, strain SMI1, active compounds read low 1.01 and 1.02 | locus YGR252W, strain gcn5, active compounds read low 0.958 | locus YHR013C, strain ard1, active compounds read low 0.955 | locus YHR027C, strain rpn1, active compounds read low 0.963 | locus YHR030C, strain SLT2, active compounds read low 1.01 and 1.07 | locus YHR079C, strain IRE1 (second series), active compounds read low 0.994 | locus YHR079C, strain IRE1, active compounds read low 1.07 | locus YHR094C, strain hxt1, active compounds read low 0.992 | locus YHR129C, strain ARP1, active compounds read low 1 | locus YHR142W, strain chs7, active compounds read low 0.939 | locus YHR200W, strain rpn10, active compounds read low 0.994 | locus YIL066C, strain RNR3, active compounds read low 1.02 | locus YIL073C, strain SPO22, active compounds read low 1.02 | locus YIL125W, strain kgd1, active compounds read low 0.993 | locus YIR030C, strain dcg1, active compounds read low 1 | locus YJL092W, strain hpr5, active compounds read low 0.978 | locus YJL095W, strain BCK1 (second series), active compounds read low 0.978 | locus YJL095W, strain BCK1, active compounds read low 1 and 1.04 | locus YJL115W, strain asf1, active compounds read low 0.953 | locus YJL129C, strain trk1, active compounds read low 0.997 | locus YJL134W, strain LCB3, active compounds read low 1.01 | locus YJL154C, strain vps35, active compounds read low 0.971 | locus YJL164C, strain tpk1, active compounds read low 1.01 | locus YJL166W, strain qcr8, active compounds read low 0.956 | locus YJL168C, strain set2, active compounds read low 0.992 | locus YJL187C, strain SWE1 (second series), active compounds read low 1.02 | locus YJL187C, strain SWE1, active compounds read low 0.989 | locus YJR043C, strain POL32, active compounds read low 0.996 | locus YJR066W, strain TOR1, active compounds read low 1
